Legend:
Assay in all cases: PBM binding z-score (relative to random genomic background probes); higher = stronger binding; sequences stand for … in GC…GCGATTGACAGCGTAGAATGAAGG
[1] = test system: RARb homodimer (NR concentration 270 nM)
Outline: (§1)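 Custom Agilent 4×180K protein-binding microarrays carried double-stranded probes. Their 34-nt variable regions held direct-repeat seeds, single-nucleotide variants, half-site ablations and random human genomic background sequences. Arrays were incubated 1 h with ligand-free nuclear receptor dimers in PBS pH 7.4, 2% milk, 0.02% Triton X-100, 1 mM DTT, 0.2 mg/mL BSA and 0.4 mg/ml salmon testes DNA. Antibodies against each partner (one per run) detected binding, and scanned fluorescence was regression-normalized. Binding z-scores use random background probes as reference.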

[2] = test system: RARg:RXRa (NR concentration 270 nM, RXRa partner concentration 90 nM)
Outline: as §1

[3] = test system: RARg homodimer (NR concentration 270 nM)
Outline: as §1

[4] = test system: RXRa DBDmut IVT, anti-RXR (DBD mutation: RXRa K156A/R161A, NR concentration 90 nM)
Outline: as §1

[5] = test system: RXRa homodimer (NR concentration 180 nM)
Outline: as §1

[6] = test system: THRa:RXRa (NR concentration 90 nM, RXRa partner concentration 90 nM)
Outline: as §1

[7] = test system: THRa homodimer (NR concentration 90 nM)
Outline: as §1

[8] = test system: VDR homodimer (NR concentration 270 nM)
Outline: as §1

Sequence	PBM binding z-score [1]	PBM binding z-score [2]	PBM binding z-score [3]	PBM binding z-score [4]	PBM binding z-score [5]	PBM binding z-score [6]	PBM binding z-score [7]	PBM binding z-score [8]
ATATGTAGGTTAGGTTCATTCAGAAAGTAGGGAA	1.29	1.47	1.35	3.43	2.17	1.8	0.787	5.47
ACTAGTTGCTCAGCTGAGGTCACACACAATTCGG	3.77	3.37	2.72	1.09	3.6	4.23	4.94	3.14
GATACAGAGTCAGCTAGAGGCCAGAGTATGGAAA	-0.00482	0.958	0.249	-0.732	-0.0704	-0.305	-1.05	-0.0123
CCTAGTTGGTCAAGGTAACACACGCTATAGGTAC	1.22	0.88	1.36	0.599	0.724	1.85	1.57	0.864
GGAACGAGGGCAAAGGTGATAGCATCTGTCGACG	1.66	3.02	1.95	2.07	3.31	1.85	-0.159	1.02
CCGGGTAGGTTACGAGGGGGCATTCAGTGCGAAT	2.2	3.26	2.22	0.966	2.35	3.94	0.875	2.55
CGAACTAGGTCACCAGGTCAGTGAAGAGGTTGGA	4.64	5.69	6.17	1.7	4.83	3.89	2.72	1.52

Reference: the supplement of paper PMC6555819
